How the values were obtained:
Test in all cases: DAPPL (digital affinity profiling via proximity ligation, sequencing); 10 mM Tris-HCl pH 7.5, 50 mM NaCl, 1 mM DTT, 4% glycerol, room temperature, 30 min; GST-TFs on glutathione beads, 16-mer random dsDNA library, 0.1% formaldehyde crosslink after washing; high values mean tight binding
Conditions in all cases: protein: recombinant; tags: N-terminal GST; dsDNA, one strand shown
ELK1 = molecular target: T1, ELK1 (Homo sapiens, UniProt P19419 1-428)
T1 sequence: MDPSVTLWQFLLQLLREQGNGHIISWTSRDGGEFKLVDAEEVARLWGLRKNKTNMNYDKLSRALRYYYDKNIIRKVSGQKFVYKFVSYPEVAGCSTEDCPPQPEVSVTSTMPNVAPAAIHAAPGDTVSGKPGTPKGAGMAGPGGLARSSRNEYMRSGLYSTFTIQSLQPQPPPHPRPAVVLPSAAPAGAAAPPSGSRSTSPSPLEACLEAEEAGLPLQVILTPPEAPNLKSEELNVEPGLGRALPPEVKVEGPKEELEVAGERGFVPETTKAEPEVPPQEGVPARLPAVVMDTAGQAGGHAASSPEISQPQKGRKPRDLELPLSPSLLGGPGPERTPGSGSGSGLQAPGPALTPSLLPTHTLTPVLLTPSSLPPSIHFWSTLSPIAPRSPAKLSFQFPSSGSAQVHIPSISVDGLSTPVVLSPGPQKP
In short: (§1)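 Human transcription factors fused to GST were expressed in yeast, captured on glutathione beads, given DNA barcodes and pooled with a GST-only negative control. Pools were incubated with 200 nmole of a 16-mer random double-stranded DNA library in Tris/NaCl/DTT/glycerol buffer at room temperature for 30 min. They were then washed, crosslinked with 0.1% formaldehyde, proximity-ligated (BsaI/T4 ligase, 1 h, 37 °C), PCR-amplified and sequenced on an Illumina NextSeq500. Binding signal is each 6-mer's read frequency for a factor divided by its frequency for the GST control.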

GABPA = molecular target: T2, GABPA (Homo sapiens, UniProt Q06546 1-454)
T2 sequence: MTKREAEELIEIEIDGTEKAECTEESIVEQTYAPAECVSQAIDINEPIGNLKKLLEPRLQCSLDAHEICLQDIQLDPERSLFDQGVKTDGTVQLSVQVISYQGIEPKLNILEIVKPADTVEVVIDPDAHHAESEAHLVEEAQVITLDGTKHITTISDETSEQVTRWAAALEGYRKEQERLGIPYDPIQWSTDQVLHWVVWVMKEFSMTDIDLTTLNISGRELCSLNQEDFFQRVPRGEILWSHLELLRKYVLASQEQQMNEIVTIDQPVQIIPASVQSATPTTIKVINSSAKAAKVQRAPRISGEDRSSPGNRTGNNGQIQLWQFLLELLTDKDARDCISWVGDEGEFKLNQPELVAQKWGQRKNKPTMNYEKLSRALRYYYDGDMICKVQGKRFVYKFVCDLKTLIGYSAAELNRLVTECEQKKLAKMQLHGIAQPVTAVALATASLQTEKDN
In short: as §1

ELF3 = molecular target: T3, ELF3 (Homo sapiens, UniProt P78545 1-371)
T3 sequence: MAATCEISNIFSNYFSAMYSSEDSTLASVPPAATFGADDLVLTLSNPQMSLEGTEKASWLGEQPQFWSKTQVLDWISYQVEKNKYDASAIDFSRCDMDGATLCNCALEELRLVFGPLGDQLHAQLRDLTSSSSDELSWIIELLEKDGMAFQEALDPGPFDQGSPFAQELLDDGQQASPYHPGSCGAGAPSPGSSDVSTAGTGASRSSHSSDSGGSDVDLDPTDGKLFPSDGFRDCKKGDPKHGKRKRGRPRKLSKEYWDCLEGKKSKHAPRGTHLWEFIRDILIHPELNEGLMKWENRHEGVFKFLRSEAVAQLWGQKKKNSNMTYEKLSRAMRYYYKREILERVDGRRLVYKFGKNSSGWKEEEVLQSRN
In short: as §1

ETV3L = molecular target: T4, ETV3L (Homo sapiens, UniProt Q6ZN32 1-361)
T4 sequence: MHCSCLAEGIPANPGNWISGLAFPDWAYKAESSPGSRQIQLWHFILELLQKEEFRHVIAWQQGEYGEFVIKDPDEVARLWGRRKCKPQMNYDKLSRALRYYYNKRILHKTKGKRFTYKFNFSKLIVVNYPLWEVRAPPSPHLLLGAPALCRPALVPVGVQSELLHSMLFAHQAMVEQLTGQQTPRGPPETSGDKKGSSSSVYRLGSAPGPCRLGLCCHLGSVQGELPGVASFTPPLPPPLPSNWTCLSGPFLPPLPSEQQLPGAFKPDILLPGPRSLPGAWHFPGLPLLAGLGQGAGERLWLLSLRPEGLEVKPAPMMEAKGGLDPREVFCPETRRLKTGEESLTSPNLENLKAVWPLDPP
In short: as §1

ETV7 = molecular target: T5, ETV7 (Homo sapiens, UniProt Q9Y603 1-341)
T5 sequence: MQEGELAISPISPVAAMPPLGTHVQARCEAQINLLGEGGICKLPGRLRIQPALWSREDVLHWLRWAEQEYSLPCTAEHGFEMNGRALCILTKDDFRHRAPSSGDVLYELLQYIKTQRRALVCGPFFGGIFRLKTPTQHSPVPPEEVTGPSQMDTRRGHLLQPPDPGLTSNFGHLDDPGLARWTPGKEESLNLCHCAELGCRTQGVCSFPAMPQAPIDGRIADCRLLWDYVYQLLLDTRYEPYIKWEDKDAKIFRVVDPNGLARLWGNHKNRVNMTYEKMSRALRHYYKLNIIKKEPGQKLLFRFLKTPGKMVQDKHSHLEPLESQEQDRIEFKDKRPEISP
In short: as §1

ELF1 = ELF1 (Homo sapiens, UniProt P32519 1-619)
ELF1, sequence (P32519 whole entry): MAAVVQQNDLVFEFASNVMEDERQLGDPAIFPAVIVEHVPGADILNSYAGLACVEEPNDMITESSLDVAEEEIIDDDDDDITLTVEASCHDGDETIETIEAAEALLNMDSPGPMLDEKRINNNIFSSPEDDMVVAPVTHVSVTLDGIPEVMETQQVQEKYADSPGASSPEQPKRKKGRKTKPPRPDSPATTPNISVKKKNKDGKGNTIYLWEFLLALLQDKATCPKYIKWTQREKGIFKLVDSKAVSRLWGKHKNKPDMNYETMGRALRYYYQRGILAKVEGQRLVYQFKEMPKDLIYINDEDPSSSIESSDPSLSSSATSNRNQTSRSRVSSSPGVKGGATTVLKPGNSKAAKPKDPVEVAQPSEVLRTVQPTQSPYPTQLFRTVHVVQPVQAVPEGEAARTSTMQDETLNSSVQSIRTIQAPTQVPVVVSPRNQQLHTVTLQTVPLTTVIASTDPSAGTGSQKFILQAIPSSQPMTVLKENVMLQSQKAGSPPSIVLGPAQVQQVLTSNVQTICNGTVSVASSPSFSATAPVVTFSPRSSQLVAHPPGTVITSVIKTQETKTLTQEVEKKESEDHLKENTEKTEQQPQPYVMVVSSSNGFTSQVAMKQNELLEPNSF
In short: as §1

EHF = molecular target: T6, EHF (Homo sapiens, UniProt Q9NZC4 1-300)
T6 sequence: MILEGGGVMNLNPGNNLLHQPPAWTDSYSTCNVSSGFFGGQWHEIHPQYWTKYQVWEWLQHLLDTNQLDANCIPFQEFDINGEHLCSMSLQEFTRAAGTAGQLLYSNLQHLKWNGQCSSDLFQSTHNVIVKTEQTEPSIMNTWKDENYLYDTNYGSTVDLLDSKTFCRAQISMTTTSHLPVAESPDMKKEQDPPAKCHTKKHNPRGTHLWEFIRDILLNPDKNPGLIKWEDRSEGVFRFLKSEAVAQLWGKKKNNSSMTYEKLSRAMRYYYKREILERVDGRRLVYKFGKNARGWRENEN
In short: as §1

ELK3 = molecular target: T7, ELK3 (Homo sapiens, UniProt P41970 1-407)
T7 sequence: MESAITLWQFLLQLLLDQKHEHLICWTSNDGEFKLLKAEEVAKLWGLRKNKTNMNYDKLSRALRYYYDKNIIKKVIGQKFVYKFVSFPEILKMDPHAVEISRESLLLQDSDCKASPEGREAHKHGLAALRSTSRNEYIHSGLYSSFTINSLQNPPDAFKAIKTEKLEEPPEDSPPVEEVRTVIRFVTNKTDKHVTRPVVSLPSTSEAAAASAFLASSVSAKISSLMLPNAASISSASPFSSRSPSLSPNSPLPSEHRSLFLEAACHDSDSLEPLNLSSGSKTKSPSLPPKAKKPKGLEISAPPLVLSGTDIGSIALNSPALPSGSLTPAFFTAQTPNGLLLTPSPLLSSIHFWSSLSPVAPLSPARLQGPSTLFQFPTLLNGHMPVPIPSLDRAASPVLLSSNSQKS
In short: as §1

ELK4 = molecular target: T8, ELK4 (Homo sapiens, UniProt P28324-2 1-405)
T8 sequence: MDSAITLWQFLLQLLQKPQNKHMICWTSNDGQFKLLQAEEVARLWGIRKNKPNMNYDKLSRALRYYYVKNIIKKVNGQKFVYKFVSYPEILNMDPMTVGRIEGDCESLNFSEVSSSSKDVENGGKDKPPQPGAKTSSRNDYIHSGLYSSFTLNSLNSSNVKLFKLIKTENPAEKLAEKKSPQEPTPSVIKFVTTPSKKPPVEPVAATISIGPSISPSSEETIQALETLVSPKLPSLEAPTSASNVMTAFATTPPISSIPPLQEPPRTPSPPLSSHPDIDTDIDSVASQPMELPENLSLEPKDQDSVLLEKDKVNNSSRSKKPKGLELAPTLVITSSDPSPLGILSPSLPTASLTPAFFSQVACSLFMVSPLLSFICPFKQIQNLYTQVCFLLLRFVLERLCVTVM
In short: as §1

CRX = CRX (Homo sapiens, UniProt O43186 1-299)
CRX, sequence (O43186 whole entry): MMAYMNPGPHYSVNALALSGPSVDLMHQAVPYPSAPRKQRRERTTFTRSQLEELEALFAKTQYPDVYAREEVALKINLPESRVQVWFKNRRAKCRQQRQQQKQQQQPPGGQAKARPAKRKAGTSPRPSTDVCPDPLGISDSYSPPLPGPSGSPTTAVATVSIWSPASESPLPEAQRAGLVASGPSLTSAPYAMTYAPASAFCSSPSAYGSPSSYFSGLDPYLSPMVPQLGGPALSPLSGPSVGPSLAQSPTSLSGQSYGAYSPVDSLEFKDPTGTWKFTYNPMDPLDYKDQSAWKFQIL
In short: as §1

SPI1 = SPI1 (Homo sapiens, UniProt P17947 1-270)
In short: as §1

ETV2 = molecular target: T9, ETV2 (Homo sapiens, UniProt O00321 1-342)
T9 sequence: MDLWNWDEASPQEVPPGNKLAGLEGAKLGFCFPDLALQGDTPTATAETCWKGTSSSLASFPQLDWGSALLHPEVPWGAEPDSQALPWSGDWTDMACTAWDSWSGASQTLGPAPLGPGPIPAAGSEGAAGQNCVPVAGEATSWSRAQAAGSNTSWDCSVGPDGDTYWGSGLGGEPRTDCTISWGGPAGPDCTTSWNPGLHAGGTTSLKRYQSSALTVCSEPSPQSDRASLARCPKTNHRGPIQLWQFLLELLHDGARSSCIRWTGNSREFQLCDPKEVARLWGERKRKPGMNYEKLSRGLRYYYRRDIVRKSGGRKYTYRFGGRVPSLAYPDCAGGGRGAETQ
In short: as §1

**Q.** Which results are given for AGATGT?
**A.** binding signal (ELK1): 1 fold enrichment (6-mer frequency, TF over GST control); binding signal (GABPA): 1.01 fold enrichment (6-mer frequency, TF over GST control); binding signal (ELF3): 1.04 fold enrichment (6-mer frequency, TF over GST control); binding signal (ETV3L): 1 fold enrichment (6-mer frequency, TF over GST control); binding signal (ETV7): 1.04 fold enrichment (6-mer frequency, TF over GST control)

**Q.** How did the binding signal (ELF1) turn out when TCTGAG was run?
**A.** 1.01 fold enrichment (6-mer frequency, TF over GST control)

**Q.** And the binding signal (EHF)?
**A.** 1.01 fold enrichment (6-mer frequency, TF over GST control)

**Q.** What about the binding signal (ELK3) of the same sequence?
**A.** 1.01 fold enrichment (6-mer frequency, TF over GST control)

**Q.** And the binding signal (ELK4)?
**A.** 1.08 fold enrichment (6-mer frequency, TF over GST control)

**Q.** And the binding signal (CRX)?
**A.** 1.04 fold enrichment (6-mer frequency, TF over GST control)

**Q.** And the binding signal (ETV3L)?
**A.** 1.01 fold enrichment (6-mer frequency, TF over GST control)

**Q.** And the binding signal (ETV7)?
**A.** 1.05 fold enrichment (6-mer frequency, TF over GST control)

**Q.** Which results are given for GGCTGC?
**A.** binding signal (EHF): 1.02 fold enrichment (6-mer frequency, TF over GST control); binding signal (SPI1): 1.01 fold enrichment (6-mer frequency, TF over GST control); binding signal (ELK4): 1 fold enrichment (6-mer frequency, TF over GST control); binding signal (ETV7): 1.14 fold enrichment (6-mer frequency, TF over GST control)

**Q.** How did the binding signal (ELK4) turn out when CCATAG was run?
**A.** 1.06 fold enrichment (6-mer frequency, TF over GST control)

**Q.** And the binding signal (ETV2)?
**A.** 1.01 fold enrichment (6-mer frequency, TF over GST control)

Reference: PMC7862700, “An all-to-all approach to the identification of sequence-specific readers for epigenetic DNA modifications on cytosine”
